Test systems include MOLT-4 leukemia; SR leukemia; RPMI-8226 leukemia; OVCAR-8 ovarian; OVCAR-5 ovarian; OVCAR-4 ovarian; SK-OV-3 ovarian; IGROV1 ovarian; OVCAR-3 ovarian; HS 578T breast; NCI/ADR-RES ovarian; T-47D breast; BT-549 breast; MDA-MB-435 melanoma; SW-620 colon; MCF7 breast; HCT-116 colon; HCC-2998 colon; KM12 colon.
Common to all, as to test: NCI-60 one-dose screen, 48 h (100 = growth as untreated, 0 = no growth, -100 = all killed)
Holding throughout (conditions): 10 µM unless noted

Each structure is given as a SMILES string. Compounds without any hit were thinned out: in the full panel of roughly 83,000, 20% have a hit.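 In brief: 96-well plates, 48 h treatment, single concentration, percent growth endpoint.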 Values without a mark were called inactive. Active and inactive are the calls of the source. Rule for the calls: active = growth percent below 10; inactive = the rest.

For the compound `CCCCCCCCCCCCNC(c1ccccc1)C(O)c1ccccc1` (stereo unspecified), the growth with MOLT-4 leukemia is 61.7%; with SR leukemia it was -14.3% (active); with RPMI-8226 leukemia it was 18.3%; with OVCAR-8 ovarian, 67.9%; with OVCAR-5 ovarian it was 92.9%; in the assay on OVCAR-4 ovarian, 10.5%. The growth is 95.8% with SK-OV-3 ovarian; 53.7% in the assay with IGROV1 ovarian; 83.8% in the assay with OVCAR-3 ovarian; 106% in the assay on HS 578T breast; 68.8% in the assay on NCI/ADR-RES ovarian; 70.4% in the assay with T-47D breast. Moreover, the growth is 103% in the assay on BT-549 breast; 91.4% in the assay on MDA-MB-435 melanoma; 48.1% in the assay on SW-620 colon; 63.7% in the assay with MCF7 breast; 12.2% with HCT-116 colon; 43.1% with HCC-2998 colon. Besides, in the assay with KM12 colon, the growth is 74.9%.

As for `O=P(Oc1ccc(Cl)cc1)(N1CC1)N1CC1`, the growth is 84.8% in the assay on MOLT-4 leukemia; 77.8% in the assay on SR leukemia; 88.6% in the assay with RPMI-8226 leukemia; 89.3% in the assay on OVCAR-8 ovarian; 117% in the assay with OVCAR-5 ovarian; 97.3% in the assay on OVCAR-4 ovarian. Further, the growth was 104% in the assay on SK-OV-3 ovarian; 89.1% in the assay on IGROV1 ovarian; 109% with OVCAR-3 ovarian; 103% with HS 578T breast; 101% in the assay with NCI/ADR-RES ovarian; 106% with T-47D breast. Besides, the growth is 92.8% in the assay on BT-549 breast; 109% in the assay with MDA-MB-435 melanoma; 89.3% in the assay on SW-620 colon; 67.4% in the assay on MCF7 breast; 84% in the assay on HCT-116 colon; 88.5% in the assay with HCC-2998 colon. In addition, the growth in the assay with KM12 colon was 110%.

On to `CC1CCCC(C[N+](C)(C)C)C1=O` (stereo unspecified), for which the growth with MOLT-4 leukemia was 75.7%; with SR leukemia, 86.8%; in the assay with RPMI-8226 leukemia, 105%; in the assay on OVCAR-8 ovarian, 108%; in the assay on OVCAR-5 ovarian it was 104%; in the assay on OVCAR-4 ovarian it was 93.1%. Further, the growth is 110% with SK-OV-3 ovarian; 92.3% in the assay with IGROV1 ovarian; 121% in the assay on OVCAR-3 ovarian; 111% with HS 578T breast; 107% in the assay with NCI/ADR-RES ovarian; 84.5% in the assay with T-47D breast. The growth is 125% in the assay with BT-549 breast; 106% in the assay with MDA-MB-435 melanoma; 109% in the assay on SW-620 colon; 103% in the assay with MCF7 breast; 109% in the assay with HCT-116 colon; 102% in the assay with HCC-2998 colon. In addition, the growth with KM12 colon was 109%.

On to `O=C1CN=C(c2ccc(Cl)cc2)c2sccc2N1`, for which the growth in the assay with MOLT-4 leukemia was 95.6%; in the assay with SR leukemia, 87.1%; with RPMI-8226 leukemia it was 97.7%; with OVCAR-8 ovarian, 101%; with OVCAR-5 ovarian, 104%; with OVCAR-4 ovarian it was 102%. The growth with SK-OV-3 ovarian was 113%; in the assay with IGROV1 ovarian it was 108%; with OVCAR-3 ovarian, 109%; in the assay on HS 578T breast it was 99.6%; in the assay with NCI/ADR-RES ovarian it was 109%; with T-47D breast, 95.3%. For the same compound, the growth in the assay with BT-549 breast is 103%; in the assay on MDA-MB-435 melanoma, 109%; with SW-620 colon it was 110%; in the assay on MCF7 breast, 96.5%; in the assay with HCT-116 colon it was 101%; in the assay on HCC-2998 colon it was 116%. In addition, the growth in the assay on KM12 colon is 103%.

With `C=C1C(=O)O[C@H]2[C@H]1CC/C(COC(=O)C(=O)c1cn(Cc3ccccc3)c3ccccc13)=C\CC[C@@]1(C)O[C@@H]21`, the growth was -17.3% (active) in the assay with MOLT-4 leukemia; 4.96% (active) in the assay with SR leukemia; -36.2% (active) with RPMI-8226 leukemia; -2.2% (active) with OVCAR-8 ovarian; -32.6% (active) with OVCAR-5 ovarian; 7.79% (active) in the assay with OVCAR-4 ovarian. Moreover, the growth is 86.9% in the assay on SK-OV-3 ovarian; -85.5% (active) in the assay on IGROV1 ovarian; -82.7% (active) with OVCAR-3 ovarian; 5.95% (active) with HS 578T breast; -1.18% (active) with NCI/ADR-RES ovarian; -7.91% (active) with T-47D breast. In addition, the growth was -77.4% (active) in the assay with BT-549 breast; -76.6% (active) in the assay with MDA-MB-435 melanoma; -84.8% (active) in the assay with SW-620 colon; -68.7% (active) in the assay on MCF7 breast; -81.5% (active) in the assay with HCT-116 colon; -85.4% (active) in the assay on HCC-2998 colon. Further, the growth in the assay on KM12 colon was -89.7% (active).

On to `CC(C)(C)N1CC1C#N` (stereo unspecified), for which the growth is 98.4% with MOLT-4 leukemia; 97.6% in the assay on SR leukemia; 99.2% in the assay on RPMI-8226 leukemia; 103% in the assay with OVCAR-8 ovarian; 99.5% in the assay on OVCAR-5 ovarian; 119% with OVCAR-4 ovarian. The growth is 101% in the assay with SK-OV-3 ovarian; 103% with IGROV1 ovarian; 101% in the assay with OVCAR-3 ovarian; 104% with HS 578T breast; 106% in the assay with NCI/ADR-RES ovarian; 89.3% in the assay on T-47D breast. The growth in the assay with BT-549 breast is 103%; in the assay on MDA-MB-435 melanoma, 108%; in the assay with SW-620 colon, 103%; in the assay with MCF7 breast it was 100%; in the assay with HCT-116 colon it was 100%; in the assay on HCC-2998 colon it was 98.8%. Besides, the growth in the assay with KM12 colon is 99.2%.

In the case of `O=P1(NCCCl)OCCCN1CCCl` (stereo unspecified), the growth in the assay with MOLT-4 leukemia is 101%; with SR leukemia, 91.2%; in the assay on RPMI-8226 leukemia, 105%; in the assay with OVCAR-8 ovarian, 114%; in the assay with OVCAR-5 ovarian it was 106%; with OVCAR-4 ovarian, 112%. In addition, the growth in the assay on SK-OV-3 ovarian was 100%; with IGROV1 ovarian it was 111%; with OVCAR-3 ovarian, 107%; in the assay with HS 578T breast, 92.7%; in the assay on NCI/ADR-RES ovarian, 110%; in the assay with T-47D breast, 105%. Moreover, the growth in the assay on BT-549 breast is 104%; in the assay with MDA-MB-435 melanoma, 107%; in the assay on SW-620 colon, 98%; in the assay on MCF7 breast it was 101%; in the assay with HCT-116 colon it was 106%; in the assay on HCC-2998 colon, 107%. Moreover, the growth in the assay on KM12 colon was 103%.

On to `O=C1C(N2CC2)=C(N2CC2)C(=O)C(N2CC2)=C1N1CC1`, for which the growth in the assay on MOLT-4 leukemia was 32.9%; in the assay with SR leukemia, 2.9% (active); with RPMI-8226 leukemia it was 37.7%; with OVCAR-8 ovarian it was 0.671% (active); in the assay on OVCAR-5 ovarian, -60.6% (active); with OVCAR-4 ovarian it was 51.7%. Besides, the growth with SK-OV-3 ovarian is -30.6% (active); in the assay on IGROV1 ovarian, -23.5% (active); with OVCAR-3 ovarian it was 4.7% (active); in the assay with HS 578T breast, 14.3%; in the assay with NCI/ADR-RES ovarian, -27.7% (active); with T-47D breast, 30.5%. The growth in the assay on BT-549 breast was -34.2% (active); in the assay with MDA-MB-435 melanoma, -74.7% (active); in the assay on SW-620 colon, 0.521% (active); in the assay on HCT-116 colon, -79.2% (active); with HCC-2998 colon, -94.9% (active); in the assay with KM12 colon, -58.6% (active).

The record behind these values is PubChem BioAssay (NCI).
